This is a sample that favours compounds with a hit; in the whole collection about 3.5% have one here.
TEAD-YAP inh = TEAD-YAP interaction inhibition; HEK-TIYL cells, TEAD-Gal4/YAP UAS-luciferase luminescence; inhibition, % at 9.12 µM; hit rate 1.4% among 640,000; in the data active = inhibition above about 32%;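 also: 0% = median of test compound wells and 100% = reference inhibitor wells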
FBW7 act = activators of human E3 ligase FBW7 | Q969H0 | AlphaScreen FBW7–phospho-cyclin E peptide binding, activator screen | normalized activity (activation), % at 26.1 µM | hit rate 0.13% among 650,000 | AID 1259310; in the data active = normalized activity above about 1.9%;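 also: purified mutant Fbw7 with reduced substrate affinity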
GPR151 activ = activates the human receptor GPR151 | PathHunter beta-arrestin GPR151 cells, luminescence | activation, % at 11.2 µM | hit rate 1% among 650,000; in the data active = activation above about 4.9%;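 also: 0% = median of compound wells and 100% = cells with positive control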
MITF inh = blocks human microphthalmia-associated transcription factor; O75030; AlphaScreen MITF homodimerization, bead proximity signal; inhibition, % at 2.6 µM; hit rate 0.91% among 650,000; in the data active = inhibition above about 50%;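 also: 0% = vehicle wells with protein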
Target sequence (O75030 whole entry, looked up): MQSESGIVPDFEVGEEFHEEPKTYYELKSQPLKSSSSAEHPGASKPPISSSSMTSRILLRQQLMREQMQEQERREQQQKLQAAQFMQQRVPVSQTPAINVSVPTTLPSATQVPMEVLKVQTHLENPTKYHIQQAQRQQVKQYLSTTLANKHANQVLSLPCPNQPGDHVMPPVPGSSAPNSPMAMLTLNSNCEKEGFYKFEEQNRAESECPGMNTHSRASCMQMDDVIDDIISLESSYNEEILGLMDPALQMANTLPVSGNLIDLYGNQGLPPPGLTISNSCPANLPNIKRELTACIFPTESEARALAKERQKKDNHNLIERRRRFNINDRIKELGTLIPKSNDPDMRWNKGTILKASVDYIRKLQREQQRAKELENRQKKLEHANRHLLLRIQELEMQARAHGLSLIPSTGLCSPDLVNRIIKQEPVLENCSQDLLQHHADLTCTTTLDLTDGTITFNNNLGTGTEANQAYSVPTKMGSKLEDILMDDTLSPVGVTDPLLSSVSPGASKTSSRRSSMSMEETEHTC
GPR151 confirm = human GPR151 activation, confirmation screen; shares compounds with GPR151 activ; GPR151 PathHunter beta-arrestin cells, luminescence, 90 min; % of EA-reagent control over plate median; activation, % at 11.2 µM; 6,700 tested, under 10 active;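 active = mean percent activation across replicates above the confirmation screen cutoff of 4.91%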
GPR119 counter = GPR119 activation, counter-screen for GPR151 activators; shares compounds with GPR151 activ; GPR119 PathHunter beta-arrestin cells, luminescence, 90 min; 0 = compound-well median, 100 = enzyme-acceptor control; activation, % at 11.2 µM; hit rate 0.3% among 6,700;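 active = mean percent activation in the counterscreen above 29.09%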;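 also: counterscreen on off-target GPR119 to flag nonselective hits from the GPR151 activator screen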
An asterisk follows results filed as active; . = no result given.

SMILES	TEAD-YAP inh	FBW7 act	GPR151 activ	MITF inh	GPR151 confirm	GPR119 counter
CCOC(=O)c1[nH]c(C)c(C(=O)Nc2ccc(C)c(C)c2)c1C	3.8	-0.2	5.0*	-6.3	0.4	3.7
COc1ccc(Oc2nc(C)cc(C)n2)cc1	-10.1	0.7	-2.3	3.7	.	.
CC(C)CC(NC(=O)c1ccc(Cl)cc1Cl)C(=O)O (centres undefined)	-1.2	0.1	-0.7	6.1	.	.
O=C(Cc1cn(-c2ccc(Nc3cnccn3)nn2)c2ccccc12)NCCOc1ccccc1	9.8	0.0	6.2*	7.3	-0.6	-6.1
COc1ccc(-c2cccc(C(=O)NCCN(C(C)C)C(C)C)n2)cc1	5.7	-0.1	8.8*	-3.5	-0.4	2.7
c1ccc(NC2=NCCC2)cc1	7.9	-0.1	7.1*	-0.7	-0.2	-6.3
CN(C)c1ncc(CN2CCN(CCc3ccccc3)C(CCO)C2)s1 (centres undefined)	9.9	-0.2	9.8*	9.7	-0.1	4.7
O=C(Nc1ccccc1Cl)c1ccccc1[N+](=O)[O-]	1.5	0.1	0.2	-8.3	.	.
O=C(CN1CCOCC1)Nc1ccc(Br)cn1	10.5	-0.1	-0.8	-2.1	.	.
COc1c(O)cc2c(c1O)[C@@H]1O[C@H](CO)[C@@H](O)[C@H](O)[C@H]1OC2=O	-6.7	-0.2	-1.8	4.2	.	.
Cc1ccc(N2C(c3ccc(N(C)C)cc3)C(=O)C2N2C(=O)c3ccccc3C2=O)cc1 (centres undefined)	-0.7	0.6	8.4*	22.6	-0.2	3.6
CC1Cc2ccccc2N1S(=O)(=O)c1cc2c3c(c1)CC(=O)N3CCC2 (centres undefined)	-1.9	-0.1	-1.6	9.8	.	.
O=C(Nc1ccc2c(c1)CN(C(=O)CN1CCOC1=O)CC2)c1ccccc1Cl	3.2	0.1	0.1	-8.5	.	.
CCOC(=O)N1CCN(C(=O)CNC(=O)c2nn(-c3ccc(OC)cc3OC)c(=O)c3ccccc23)CC1	-10.6	-0.1	5.3*	2.6	-0.2	10.2
CC1CCCN(S(=O)(=O)c2cccc(-c3cn4cccnc4n3)c2)C1 (centres undefined)	-2.3	0.1	5.0*	1.9	1.7	2.4
O=[N+]([O-])c1ccccc1S(=O)(=O)N1CCN(Cc2ccccc2)CC1	-11.1	-0.2	-1.0	1.1	.	.
COc1cc(OC)c(CN2CCc3nnc(C4CCCO4)n3CC2)c(OC)c1 (centres undefined)	-12.1	0.0	5.3*	-5.5	-0.4	3.8
O=C(CC12CC3CC(CC(C3)C1)C2)Nc1cccc2ncccc12	-9.1	-0.1	6.3*	0.6	0.2	5.1
COc1ccccc1NC(C)C(=O)N/N=C/c1cc([N+](=O)[O-])ccc1O (centres undefined)	21.9	-0.7	0.9	31.3	.	.
Nc1nc(Nc2nccc3ccccc23)cc(NC2CC2)n1	-15.5	0.0	0.4	7.0	.	.
CC1CN(C(=S)NC(=O)C(C)(C)C)CC(C)O1 (centres undefined)	-2.0	-0.1	7.3*	-4.0	0.7	-4.7
Cc1nc2c3ccccc3nc(SCC(=O)Nc3ccc(Br)cc3)n2n1	4.0	-0.1	-0.5	5.2	.	.
COc1ccc(-c2nc(NC3CC3)nc(OC)n2)cc1	-36.6	-0.2	-0.9	10.7	.	.
COc1ccc(F)c(CN2CCC(n3nccc3NC(=O)C3CCCC3)CC2)c1	2.5	-0.1	0.5	-3.4	.	.
COc1cc(-c2nc3sc4c(c3c(=O)[nH]2)CCCC4)ccc1OCCOc1ccc(C)c(C)c1	-0.3	-0.1	5.7*	4.2	-0.8	-0.8
CN1/C(=C2/SC(=Nc3ccc(C4CCCCC4)cc3)N(c3ccccc3)C2=O)Sc2ccccc21	4.6	0.1	0.4	-1.4	.	.
Cc1cccc(NC(=O)Nc2ccc(Cl)cc2)c1	-53.9	0.0	0.0	-1.9	.	.
COc1ccc(NC(=O)c2sc(=S)[nH]c2N)cc1	-30.6	-0.2	5.0*	-4.3	-0.8	-11.7
CC(=O)N1CCOc2cc(S(=O)(=O)N3c4ccccc4CC3C)ccc21 (centres undefined)	-4.2	0.1	0.6	-25.7	.	.
